# Screens as filed in PubChem.
# This is a sample that favours compounds with a hit; in the whole collection about 22% have one here.
# CYP2C19 inh: blockers of cytochrome P450 2C19 activity – biochemical, luminescence, ADME assay, primary screen; CYP2C19 Supersomes, luciferin-H EGE luminescence, 30 min; inhibition, % at 5 µM; actives 21% (n = 96,000); AID 778, 2007;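 active = CYP2C19 inhibition above a set limit at 5 µM in the primary screen, cut at about 50% in these data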;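 note: plate controls were negative control wells for no effect and 2.5 mM tranylcypromine positive control for full effect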
# CYP2C9 act: human CYP2C9 activators, primary screen, biochemical, luminescence; Cytochrome P450 2C9 (Homo sapiens), P11712; recombinant CYP2C9, luciferin-H conversion; hits give high values; factor 1 = untreated enzyme, 0 = blocked; activation factor at 5 µM; AID 1024, 2008; actives 1.4% (n = 96,000);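 active = activation factor of 2 or more for CYP2C9 at a 5 µM dose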;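 note: 0 = sulfaphenazole-blocked wells and 1 = vehicle-only wells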
# Target sequence (P11712 whole entry, looked up): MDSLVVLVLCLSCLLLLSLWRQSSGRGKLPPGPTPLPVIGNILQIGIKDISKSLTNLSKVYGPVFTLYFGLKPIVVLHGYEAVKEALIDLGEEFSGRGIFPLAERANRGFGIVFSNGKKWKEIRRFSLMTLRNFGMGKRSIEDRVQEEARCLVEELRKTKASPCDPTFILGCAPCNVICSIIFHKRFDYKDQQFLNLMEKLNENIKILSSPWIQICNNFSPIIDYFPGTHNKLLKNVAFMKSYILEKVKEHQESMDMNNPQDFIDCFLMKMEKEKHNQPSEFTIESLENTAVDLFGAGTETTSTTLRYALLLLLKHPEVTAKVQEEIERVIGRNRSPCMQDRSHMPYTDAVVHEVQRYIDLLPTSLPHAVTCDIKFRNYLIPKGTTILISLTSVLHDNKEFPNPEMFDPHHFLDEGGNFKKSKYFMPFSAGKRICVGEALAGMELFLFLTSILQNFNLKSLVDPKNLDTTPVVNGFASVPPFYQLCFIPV
# CYP2C9 inhib: blockers of cytochrome P450 2C9 activity – biochemical, luminescence, ADME assay, primary screen | P11712 | CYP2C9 Supersomes, luciferin-H conversion | inhibition, % at 5 µM | actives 20% (n = 96,000);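 active = blocking of liver enzyme CYP2C9 beyond about 50% at 5 µM, limit read from the data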
# Measles CPE: compounds protecting cells from measles virus cytopathic effect, primary screen, measles RdRp inhibitor project, single point, MLSMR library, absorbance | protection (pct of control), % at 4 µM | Measles virus-infected cells, CPE protection | actives 1.5% (n = 140,000) | AID 841, 2007; in the data active = protection mostly above about 24%, no sharp cut-off; inactive = mostly below about 26%
# CYP2C19 act: human CYP2C19 activators, primary screen, biochemical, luminescence; activation factor at 5 µM; recombinant CYP2C19, luciferin-H EGE luminescence; hits give high values; 0 = fully inhibited enzyme, 1 = untreated enzyme; Cytochrome P450 2C19 (Homo sapiens), P33261; AID 1025, 2008; 96,000 tested, under 10 active;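 active = activation factor of at least 2 at 5 µM in the primary screen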;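 note: 0 = wells with 2.5 mM tranylcypromine and 1 = vehicle-only wells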
# Numbers without * were called inactive; · = no result given.
SMILES,CYP2C19 inh,CYP2C9 act,CYP2C9 inhib,Measles CPE,CYP2C19 act
COC(=O)CC1(c2cccc3ccccc23)C(=O)c2ccccc2C1=O,15.9,0.6,42.5,30.0,0.8
CN(C)C(CNC(=O)c1cccs1)c1cccnc1 (configuration not stated),-17.6,1.2,-16.6,11.6,1.2
Cc1ccc2c(c1)cc(CN(Cc1ccc3c(c1)OCO3)C(=O)c1cnccn1)c1nnnn12,38.4,0.5,47.9,26.9,0.6
CC1CC(C)CN(c2ccc(C(=O)OCC(=O)NC3CCCc4ccccc43)cc2[N+](=O)[O-])C1 (configuration not stated),21.8,0.5,52.4*,3.2,0.8
Cc1ccc(C(=O)Oc2coc(CSc3nnc(NC(=O)C4CC4)s3)cc2=O)cc1C,·,·,·,28.3,·
CCCC1Cc2c(sc3nc(SC)nc(N)c23)CO1 (configuration not stated),38.3,0.9,10.7,3.4,0.6
O=C(CSc1ccc2nnc(-c3ccncc3)n2n1)NCc1ccco1,15.0,0.5,48.5,16.5,0.8
Cc1ccc(C(=O)N/C(=C/c2cccs2)C(=O)NCCCn2ccnc2)cc1,·,·,·,36.5,·
Cc1ccccc1Oc1cc(-n2ncc(Cl)c(Cl)c2=O)ncn1,·,·,·,1.6,·
CCc1c(C)nc2ncnn2c1N1CCCC(C(=O)Nc2cc(F)ccc2C)C1 (configuration not stated),23.4,0.2,84.6*,7.0,0.8
CN(c1ccc(C(=O)NCc2ccncc2)cc1)S(C)(=O)=O,0.5,0.6,41.2,5.4,1
O=C(Nc1cccc([N+](=O)[O-])c1)c1ccc(CSc2ccccc2)cc1,-4.2,1.1,-5.7,6.1,1
Cc1ccc(C2OCC3(CO)COC(c4ccc(C)cc4)N23)cc1 (configuration not stated),71.9*,0.6,40.9,22.0,0.3
COc1cc(NC(=O)CCc2ccccc2)nc(OC)n1,13.7,1.6,-55.9,4.3,0.9
O=S(=O)(c1ccc(S(=O)(=O)N2CCCN(Cc3ccccc3)C2)cc1)N1CCCCCC1,71.5*,0.3,73.6*,6.2,0.3
O=C(Nc1ccccc1)N1C(=O)C2(OCCO2)c2ccccc21,-8.2,1.2,-21.3,25.6,1.1
CC(NC(=O)CCl)c1ccc(Cl)c(Cl)c1 (configuration not stated),86.0*,0.5,47.0,11.7,0.1
Cc1cccc(OCC(=O)Nc2ccccc2C(F)(F)F)c1,·,·,·,16.3,·
CCOC(=O)COn1c(SCC(=O)OCC)nc2ccccc2c1=O,53.4*,0.8,19.2,6.2,0.5
COc1ccc(-c2cc(C(=O)Nc3c(C)nn(Cc4ccccc4)c3C)no2)cc1,26.3,0.9,13.0,6.0,0.7
COc1ccc(-n2nccc2-c2nn(-c3cccc(OC)c3)c(=O)n(C)c2=O)cc1,89.2*,0.4,61.7*,3.0,0.1
O=C(N/C(=C/c1ccco1)C(=O)N1CCCCCC1)c1cccs1,-3.6,1.2,-19.5,9.3,1
CN(/N=C/c1ccncc1)C1=NS(=O)(=O)c2ccccc21,54.9*,0.7,33.0,3.5,0.5
CCOc1ccccc1NC(=O)C(=O)/C=C(\O)c1cc(OC)ccc1OC,24.5,1.2,-23.8,5.3,0.8
CCOC(=O)c1c(NC(=O)CSc2nnc(-c3cccnc3)o2)sc(C(C)=O)c1C,14.0,0.3,65.4*,9.4,0.9
SMILES,CYP2C19 inh,CYP2C9 act,CYP2C9 inhib,Measles CPE,CYP2C19 act
O=C(c1ccc(Cl)cc1)c1nnc(-c2ccncc2)o1,78.3*,0.5,46.9,3.9,0.2
Cc1cc(C)c2ccc(C)[n+]([O-])c2c1O,16.0,3.5*,-251.5,13.2,0.8
CC(C)NC(=O)c1onc(CSc2cccc3ccccc23)c1C(=O)O,31.8,0,95.2*,13.2,0.7
COc1cc(C(=O)Nc2ccccc2-c2nnn(CC(N)=O)n2)cc(OC)c1OC,-17.3,0.2,78.3*,4.6,1.2
COc1cc(/C=N/NC(=O)COc2ccc(Cl)cc2)ccc1OS(=O)(=O)c1ccc(C)cc1,36.8,0.4,64.5*,8.3,0.6
CS(=O)(=O)N(Cc1ccccc1)c1ccc(C(=O)N2CCc3ccccc3C2)cc1,46.1,0.4,63.3*,7.8,0.5
O=C(/C=C/c1ccccc1Cl)NCCc1ccccc1,47.5,1.4,-42.5,4.6,0.5
O=C(NCCO)c1ccc2[nH]c3c(c2c1)CCCC3,82.7*,0.8,23.5,10.2,0.2
COc1ccc(Nc2ncnc3c2cnn3Cc2ccccc2)cc1OC,84.4*,0.3,73.0*,7.3,0.2
CC1=CC(C)(C)N=C(Nc2ccc(C)cc2)S1,75.6*,1,2.4,3.8,0.2
Cc1cc(C)c2c(c1)SC1=NC(c3ccccc3)(C(F)(F)F)NC(=O)N12 (configuration not stated),20.4,0.9,13.4,8.0,0.8
CCCCNC(=O)c1onc(CSc2ccc(C(C)C)cc2)c1C(=O)O,27.8,0.1,93.8*,4.9,0.7
CCC(CC)NC(=O)COC(=O)c1ccc(NS(=O)(=O)c2ccc3c(c2)OCCO3)cc1,84.4*,0,98.6*,7.4,0.2
COc1ccc(CN2CCN(C(=O)c3cccs3)CC2)cc1,57.8*,0.9,9.7,19.0,0.4
O=C(CSc1nc2ccccc2n1-c1ccccc1)NCC1CCCO1 (configuration not stated),95.8*,0.3,71.5*,25.4,0
O=C(Nc1ccccc1)c1ccc(NCCN2CCOCC2)c(S(=O)(=O)N2CCOCC2)c1,7.6,0.9,5.6,8.4,0.9
O=C(/C=C/c1ccccc1)N1c2ccccc2Sc2ccc(C(F)(F)F)cc21,·,·,·,4.8,·
CC1=NN(c2ccc(C)c(C)c2)C(=O)C1C(c1cccc(O)c1)C1C(=O)N(c2ccc(C)c(C)c2)N=C1C (configuration not stated),24.1,0.4,60.6*,18.0,0.8
COCCCN1C(=O)c2[nH]nc(-c3ccccc3O)c2C1c1cccc(Cl)c1 (configuration not stated),40.2,0.6,35.1,9.7,0.6
CCOc1ccccc1-n1c(SCC(=O)NC2CCCC2)nnc1-c1ccoc1C,67.7*,0.3,74.4*,11.0,0.3
CC(C)Sc1nc(N2CCCC2)c2c(c1C#N)CC(C)(C)OC2,60.9*,0.1,86.7*,11.3,0.4
COC(=O)c1coc(-c2ccc(OC)cc2)c1C(=O)OC,62.7*,0.8,19.4,21.5,0.4
COc1ccc(C(=O)NC2CC3CCCC(C2)N3CC(C)C)cc1OC (configuration not stated),-14.4,1.1,-5.6,4.5,1.1
S=C(NCc1cccc(Cl)c1)NC1CCCCC1,·,·,·,17.4,·
CCC(=O)NC(=S)Nc1ccc(S(=O)(=O)NC(C)C)cc1,11.1,0.8,15.4,2.1,0.9
COc1ccc(S(=O)(=O)N(CCc2ccccc2)CC(=O)NC(C)C)cc1,56.1*,0.4,57.8*,17.6,0.4
